According to PubChem BioAssay (EPA / NIEHS):
Inconclusive results are not listed. The source made the active and inactive calls. How the source made its calls, unless noted: active means hit-call score of the fitted dose curve at least 0.9, where 1 is the maximum; inconclusive means response in the unintended direction; inactive means score below 0.9.

Columns and labels:
[1] = molecular target: Androgen receptor (Homo sapiens) (UniProt P10275); test: ATG_AR_TRANS: Attagene TRANS-FACTORIAL HepG2 Assay for human Androgen Receptor (AR) (AID 2282973); conditions: HepG2 Attagene TRANS-FACTORIAL AR reporter transcription
Summary of the method: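 HepG2 cells transiently transfected with multiplexed GAL4-UAS reporter units and chimeric NR-Gal4 fusion; 24 h compound exposure. Reporter mRNA measured by RT-PCR, 6-FAM labelling, HpaI digestion and capillary electrophoresis; gain-of-signal fitted relative to DMSO baseline.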

[2] = molecular target: Norway rat Vesicular Monoamine Transporter (VMAT2), neurotransmitter transporter, Slc18a2 (gene 25549) (UniProt Q01827); test: NVS_TR_rVMAT2: NovaScreen (NVS) Transporter Assay for Norway rat Vesicular Monoamine Transporter (VMAT2), neurotransmitter transporter (AID 2283376);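 further: actives lower the bound radioligand signal below the DMSO level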
Summary of the method: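 Tissue: rat forebrain extract. Format: competitive radioligand binding, cell-free. Timepoint: 1 h. Readout: filter radiodetection/scintillation. Screen: 25 uM in duplicate, then concentration series for actives. Baseline: DMSO.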

[3] = Tanguay_ZF_120hpf_MUSC: Oregon State University Tanguay Lab 120 Hour Post-fertilization zebrafish Assay for Muscle Malformation (AID 2284401; active means hit-call score of the fitted dose curve at least 0.9, where 1 is the maximum; inactive means score below 0.9)
Summary of the method: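 Dechorionated Tropical 5D wild-type zebrafish embryos exposed statically from 6 to 120 hpf at 28C, one per well, in 0.64% DMSO. Muscle malformation scored present/absent by brightfield microscopy at 120 hpf, fitted against DMSO.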

[4] = molecular target: bovine Gamma-Aminobutyric Acid Type A Receptor BDZ, alpha 1 site (GABARa1), GABRA1 (gene 780973) (UniProt P08219); test: NVS_LGIC_bGABARa1: NovaScreen (NVS) Ligand-Gated Ion Channel Assay for bovine Gamma-Aminobutyric Acid Type A Receptor BDZ, alpha 1 site (GABARa1) (AID 2283321)
Summary of the method: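 Radioligand competition binding on bovine cortical membranes, 0.75 h, filter-based scintillation counting. Primary single concentration 25 uM in duplicate; actives rerun in concentration-response to 50 uM max. Loss of signal fitted versus DMSO.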

[5] = molecular target: Bile acid receptor (Homo sapiens) (UniProt Q96RI1); test: NVS_NR_hFXR_Agonist: NovaScreen (NVS) Nuclear Receptor Binding Assay for human Farnesoid X Receptor Agonism (FXR) (AID 2283347)
Summary of the method: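 Cell-free TR-FRET binding assay with extracted human FXR protein, agonist format, read 1 h after dosing. Primary screen at 25 uM single concentration in duplicate, actives retested in concentration series; gain of signal versus DMSO.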

[6] = system: rat Monoamine Oxidase, MAO-A, Central (MAOAC), gene 29253; test: NVS_ENZ_rMAOAC: NovaScreen (NVS) Enzymatic Assay for rat Monoamine Oxidase, MAO-A, Central (MAOAC) (AID 2283243);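 further: potency refers to inhibition seen as signal drop below DMSO baseline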
Summary of the method: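 Inhibition of rat brain-derived MAO-A was read by scintillation counting after 1.5 h exposure. Compounds screened first at 25 uM in duplicate, then in dose series if active.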

[7] = molecular target: human CYP4F12, CYP4F12 (gene 66002) (UniProt Q9HCS2); test: NVS_ADME_hCYP4F12: NovaScreen (NVS) CYP450-related Enzyme Activity (ADME) Assay for human CYP4F12 (AID 2283111)
Summary of the method: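 Cell-free fluorescence assay of recombinant human CYP4F12 activity on a specific substrate, read 0.5 h after dosing. Primary screen in duplicate at 10 uM, then concentration series for actives; loss of signal fitted against acetonitrile negative control.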

[8] = molecular target: human Acetylcholinesterase (AChE), ACHE (gene 43) (UniProt P22303); test: NVS_ENZ_hAChE: NovaScreen (NVS) Enzymatic Assay for human Acetylcholinesterase (AChE) (AID 2283129)
Summary of the method: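 Cell-free colorimetric enzyme-activity assay; compounds read 0.33 hour after dosing, loss of signal vs DMSO baseline. Primary screen in duplicate at 25 uM single concentration, with active compounds retested in concentration series.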

[9] = molecular target: human AMP-activated Protein Kinase, alpha 1 (AMPKa1), PRKAA1 (gene 5562) (UniProt Q13131); test: NVS_ENZ_hAMPKa1: NovaScreen (NVS) Enzymatic Assay for human AMP-activated Protein Kinase, alpha 1 (AMPKa1) (AID 2283130)
Summary of the method: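 Recombinant human AMPKα1 activity was measured cell-free by fluorescent substrate conversion with electrophoretic mobility-shift separation, 1 h after dosing. Duplicate single-point screening was at 25 uM; actives (≥30% inhibition) were retested in concentration-response up to 50 uM.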

[10] = molecular target: human Fibroblast Growth Factor Receptor 1 (FGFR1), FGFR1 (gene 2260) (UniProt P11362); test: NVS_ENZ_hFGFR1: NovaScreen (NVS) Enzymatic Assay for human Fibroblast Growth Factor Receptor 1 (FGFR1) (AID 2283159)
Summary of the method: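 Cell-free recombinant kinase with fluorescent substrate, product separated by electrophoretic mobility shift; read 1 hour after dosing, loss of signal relative to DMSO. Initial screen in duplicate at 25 uM, actives followed in concentration series.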

[11] = molecular target: human MET Proto-Oncogene, Receptor Tyrosine Kinase (MET), MET (gene 4233) (UniProt P08581); test: NVS_ENZ_hMet: NovaScreen (NVS) Enzymatic Assay for human MET Proto-Oncogene, Receptor Tyrosine Kinase (MET) (AID 2283180)
Summary of the method: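 Cell-free MET kinase assay using recombinant protein and fluorescent substrate, with mobility-shift separation; read 1 h after dosing. Primary duplicate at 25 uM; actives in singleton concentration-response to 50 uM maximum. Signal loss versus DMSO.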

PPP2CA (gene 5515) = PPP2CA (gene 5515) (UniProt P67775); test: NVS_ENZ_hPPP2CA: NovaScreen (NVS) Enzymatic Assay for human Protein Phosphatase 2 Aatalytic subunit Alpha (PPP2CA) (AID 2283199)
Summary of the method: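 Recombinant human PPP2CA with fluorescent substrate; product separated from substrate by electrophoretic mobility shift, read 1.33 h after dosing. Duplicate single-point at 25 uM, then singleton concentration-response up to 50 uM; loss of signal versus DMSO.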

[12] = molecular target: human Tyrosine Protein Kinase Receptor Tie-2 (Tie2), TEK (gene 7010) (UniProt Q02763); test: NVS_ENZ_hTie2: NovaScreen (NVS) Enzymatic Assay for human Tyrosine Protein Kinase Receptor Tie-2 (Tie2) (AID 2283225)
Summary of the method: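 Recombinant human Tie2 kinase activity was read cell-free by fluorescence with electrophoretic mobility shift, 1 hour after dosing. The screen used 25 uM in duplicate, then concentration-response up to 50 uM. Signal loss was scored against DMSO.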

[13] = molecular target: rat Acetylcholinesterase (AChE), Ache (gene 83817) (UniProt P37136); test: NVS_ENZ_rAChE: NovaScreen (NVS) Enzymatic Assay for rat Acetylcholinesterase (AChE) (AID 2283233)
Summary of the method: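 Rat brain membrane acetylcholinesterase activity measured colorimetrically 0.33 h after compound addition, loss of signal relative to DMSO. Primary screen in duplicate at 25 uM; actives re-run as concentration-response with 50 uM top concentration.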

[14] = system: rat Monoamine Oxidase, MAO-A, Peripheral (MAOAP), gene 29253; test: NVS_ENZ_rMAOAP: NovaScreen (NVS) Enzymatic Assay for rat Monoamine Oxidase, MAO-A, Peripheral (MAOAP) (AID 2283237)
Summary of the method: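 Rat liver mitochondrial membranes served as the MAO-A source, with enzyme activity measured by radiometric scintillation counting 1.17 hours after dosing. Loss of signal was fitted against DMSO; primary screen used 25 uM in duplicate, follow-up used concentration series.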

[15] = molecular target: human Neonicotinoid receptor (NNR), CHRNA2 (gene 1135) (UniProt Q15822); test: NVS_LGIC_hNNR_NBungSens: NovaScreen (NVS) Ligand-Gated Ion Channel Assay for human Neonicotinoid receptor (NNR) (AID 2283313)
Summary of the method: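 Radioligand displacement on human neuroblastoma membranes, 2 h, filter-based scintillation counting. Primary screen in duplicate at 25 uM; chemicals passing threshold (e.g. 30% inhibition) run singleton concentration-response to 50 uM; loss of binding fitted versus DMSO.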

Sequence of Androgen receptor (Homo sapiens) (P10275 whole entry, looked up, the tested form may be a part): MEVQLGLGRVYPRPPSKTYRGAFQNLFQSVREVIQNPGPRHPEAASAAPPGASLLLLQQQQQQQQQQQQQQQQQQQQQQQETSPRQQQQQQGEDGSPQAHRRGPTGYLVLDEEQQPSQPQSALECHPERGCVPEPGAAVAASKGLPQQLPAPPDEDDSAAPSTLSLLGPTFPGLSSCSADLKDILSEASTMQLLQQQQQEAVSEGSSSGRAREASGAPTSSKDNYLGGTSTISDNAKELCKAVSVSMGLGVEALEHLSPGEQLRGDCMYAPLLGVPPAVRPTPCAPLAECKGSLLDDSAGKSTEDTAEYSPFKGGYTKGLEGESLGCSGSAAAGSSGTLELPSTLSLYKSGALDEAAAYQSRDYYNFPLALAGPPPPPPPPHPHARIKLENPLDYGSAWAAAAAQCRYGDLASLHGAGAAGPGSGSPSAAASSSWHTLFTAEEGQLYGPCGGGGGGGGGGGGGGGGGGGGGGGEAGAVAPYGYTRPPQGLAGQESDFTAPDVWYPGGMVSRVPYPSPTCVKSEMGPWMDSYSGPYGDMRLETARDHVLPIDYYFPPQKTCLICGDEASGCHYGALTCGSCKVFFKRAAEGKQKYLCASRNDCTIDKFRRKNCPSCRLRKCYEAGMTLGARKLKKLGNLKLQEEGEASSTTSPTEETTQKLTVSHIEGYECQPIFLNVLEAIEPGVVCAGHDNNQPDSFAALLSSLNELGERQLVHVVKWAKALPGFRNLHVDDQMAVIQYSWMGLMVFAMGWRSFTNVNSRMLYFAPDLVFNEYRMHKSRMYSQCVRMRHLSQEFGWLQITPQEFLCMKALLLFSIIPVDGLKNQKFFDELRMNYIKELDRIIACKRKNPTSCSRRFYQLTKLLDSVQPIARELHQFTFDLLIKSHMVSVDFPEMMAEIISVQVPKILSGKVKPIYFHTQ
Sequence of Norway rat Vesicular Monoamine Transporter (VMAT2), neurotransmitter transporter, Slc18a2 (gene 25549) (Q01827 whole entry, looked up): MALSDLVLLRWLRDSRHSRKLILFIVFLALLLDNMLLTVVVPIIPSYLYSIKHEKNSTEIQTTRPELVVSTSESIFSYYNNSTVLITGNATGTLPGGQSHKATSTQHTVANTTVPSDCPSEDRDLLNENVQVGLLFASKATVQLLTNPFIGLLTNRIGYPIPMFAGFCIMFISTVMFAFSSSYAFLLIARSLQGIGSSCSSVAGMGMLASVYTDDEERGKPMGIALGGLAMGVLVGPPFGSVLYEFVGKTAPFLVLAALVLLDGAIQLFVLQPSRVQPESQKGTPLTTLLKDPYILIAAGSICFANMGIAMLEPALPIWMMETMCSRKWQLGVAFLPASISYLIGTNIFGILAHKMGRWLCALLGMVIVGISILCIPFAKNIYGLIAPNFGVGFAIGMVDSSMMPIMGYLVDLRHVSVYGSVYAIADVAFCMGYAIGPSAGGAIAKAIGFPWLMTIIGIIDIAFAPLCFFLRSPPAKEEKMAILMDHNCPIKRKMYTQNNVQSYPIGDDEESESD
Sequence of bovine Gamma-Aminobutyric Acid Type A Receptor BDZ, alpha 1 site (GABARa1), GABRA1 (gene 780973) (P08219 whole entry, looked up): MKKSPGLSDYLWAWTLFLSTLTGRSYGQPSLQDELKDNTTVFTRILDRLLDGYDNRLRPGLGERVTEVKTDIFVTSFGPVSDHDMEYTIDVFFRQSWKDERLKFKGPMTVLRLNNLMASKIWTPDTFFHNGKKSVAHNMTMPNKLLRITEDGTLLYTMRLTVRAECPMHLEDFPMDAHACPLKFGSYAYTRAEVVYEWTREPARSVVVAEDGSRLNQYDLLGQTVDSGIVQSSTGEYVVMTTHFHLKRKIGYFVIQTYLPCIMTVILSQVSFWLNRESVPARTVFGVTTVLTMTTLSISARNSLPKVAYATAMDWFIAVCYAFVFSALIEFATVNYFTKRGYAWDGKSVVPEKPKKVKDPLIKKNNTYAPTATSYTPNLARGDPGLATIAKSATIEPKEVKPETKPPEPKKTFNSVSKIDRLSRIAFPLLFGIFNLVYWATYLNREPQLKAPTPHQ
Sequence of human MET Proto-Oncogene, Receptor Tyrosine Kinase (MET), MET (gene 4233) (P08581 whole entry, looked up): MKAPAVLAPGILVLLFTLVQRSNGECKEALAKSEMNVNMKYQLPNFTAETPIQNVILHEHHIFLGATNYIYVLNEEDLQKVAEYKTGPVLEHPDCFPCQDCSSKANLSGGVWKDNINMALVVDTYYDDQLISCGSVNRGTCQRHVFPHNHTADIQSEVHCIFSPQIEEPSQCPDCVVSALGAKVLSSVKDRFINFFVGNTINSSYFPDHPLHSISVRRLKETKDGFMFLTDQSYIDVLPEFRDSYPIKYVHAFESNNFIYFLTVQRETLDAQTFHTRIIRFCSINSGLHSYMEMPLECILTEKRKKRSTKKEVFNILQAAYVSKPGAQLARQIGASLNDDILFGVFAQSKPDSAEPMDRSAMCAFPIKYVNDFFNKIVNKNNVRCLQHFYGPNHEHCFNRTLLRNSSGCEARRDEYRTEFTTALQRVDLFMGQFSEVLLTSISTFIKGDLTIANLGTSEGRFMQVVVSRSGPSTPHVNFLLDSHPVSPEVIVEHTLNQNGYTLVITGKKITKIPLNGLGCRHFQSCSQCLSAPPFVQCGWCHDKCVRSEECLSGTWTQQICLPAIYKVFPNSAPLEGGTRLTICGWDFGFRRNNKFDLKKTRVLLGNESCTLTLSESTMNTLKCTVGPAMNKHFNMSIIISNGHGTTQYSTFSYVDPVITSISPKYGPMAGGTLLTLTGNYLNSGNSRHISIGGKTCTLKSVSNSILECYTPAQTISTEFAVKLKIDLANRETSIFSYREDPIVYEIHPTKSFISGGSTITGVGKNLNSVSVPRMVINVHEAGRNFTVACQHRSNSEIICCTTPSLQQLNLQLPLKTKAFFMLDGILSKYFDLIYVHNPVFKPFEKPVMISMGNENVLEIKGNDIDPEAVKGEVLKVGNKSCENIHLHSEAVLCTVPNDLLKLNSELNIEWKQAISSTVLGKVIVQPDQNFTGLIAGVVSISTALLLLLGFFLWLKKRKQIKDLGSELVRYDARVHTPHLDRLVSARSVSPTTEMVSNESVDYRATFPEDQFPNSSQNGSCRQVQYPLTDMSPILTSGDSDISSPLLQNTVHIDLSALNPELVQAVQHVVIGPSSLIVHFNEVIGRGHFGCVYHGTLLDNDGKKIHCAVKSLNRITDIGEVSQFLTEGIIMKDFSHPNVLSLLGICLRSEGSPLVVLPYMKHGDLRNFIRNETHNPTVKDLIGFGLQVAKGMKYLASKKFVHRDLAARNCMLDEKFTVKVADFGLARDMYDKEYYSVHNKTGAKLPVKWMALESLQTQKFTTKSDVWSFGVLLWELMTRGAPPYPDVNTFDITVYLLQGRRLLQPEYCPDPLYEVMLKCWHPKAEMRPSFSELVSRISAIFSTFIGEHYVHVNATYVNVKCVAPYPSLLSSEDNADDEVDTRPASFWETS
Sequence of human Acetylcholinesterase (AChE), ACHE (gene 43) (P22303 whole entry, looked up): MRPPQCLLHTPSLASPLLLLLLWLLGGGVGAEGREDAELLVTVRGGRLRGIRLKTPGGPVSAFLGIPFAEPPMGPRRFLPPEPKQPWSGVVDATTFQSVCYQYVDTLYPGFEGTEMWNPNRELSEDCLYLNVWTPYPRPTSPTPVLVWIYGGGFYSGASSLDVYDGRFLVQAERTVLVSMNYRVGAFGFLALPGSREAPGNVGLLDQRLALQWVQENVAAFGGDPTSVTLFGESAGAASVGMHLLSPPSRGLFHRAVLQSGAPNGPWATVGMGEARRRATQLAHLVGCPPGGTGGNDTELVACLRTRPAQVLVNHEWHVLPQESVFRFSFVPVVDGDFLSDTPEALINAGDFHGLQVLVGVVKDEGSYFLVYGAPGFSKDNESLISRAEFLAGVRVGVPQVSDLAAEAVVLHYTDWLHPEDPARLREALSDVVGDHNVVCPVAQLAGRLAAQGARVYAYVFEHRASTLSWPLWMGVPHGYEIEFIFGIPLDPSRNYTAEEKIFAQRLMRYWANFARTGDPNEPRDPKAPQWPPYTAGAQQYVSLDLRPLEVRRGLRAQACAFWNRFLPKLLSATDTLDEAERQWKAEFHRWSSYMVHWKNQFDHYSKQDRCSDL
Sequence of human Tyrosine Protein Kinase Receptor Tie-2 (Tie2), TEK (gene 7010) (Q02763 whole entry, looked up): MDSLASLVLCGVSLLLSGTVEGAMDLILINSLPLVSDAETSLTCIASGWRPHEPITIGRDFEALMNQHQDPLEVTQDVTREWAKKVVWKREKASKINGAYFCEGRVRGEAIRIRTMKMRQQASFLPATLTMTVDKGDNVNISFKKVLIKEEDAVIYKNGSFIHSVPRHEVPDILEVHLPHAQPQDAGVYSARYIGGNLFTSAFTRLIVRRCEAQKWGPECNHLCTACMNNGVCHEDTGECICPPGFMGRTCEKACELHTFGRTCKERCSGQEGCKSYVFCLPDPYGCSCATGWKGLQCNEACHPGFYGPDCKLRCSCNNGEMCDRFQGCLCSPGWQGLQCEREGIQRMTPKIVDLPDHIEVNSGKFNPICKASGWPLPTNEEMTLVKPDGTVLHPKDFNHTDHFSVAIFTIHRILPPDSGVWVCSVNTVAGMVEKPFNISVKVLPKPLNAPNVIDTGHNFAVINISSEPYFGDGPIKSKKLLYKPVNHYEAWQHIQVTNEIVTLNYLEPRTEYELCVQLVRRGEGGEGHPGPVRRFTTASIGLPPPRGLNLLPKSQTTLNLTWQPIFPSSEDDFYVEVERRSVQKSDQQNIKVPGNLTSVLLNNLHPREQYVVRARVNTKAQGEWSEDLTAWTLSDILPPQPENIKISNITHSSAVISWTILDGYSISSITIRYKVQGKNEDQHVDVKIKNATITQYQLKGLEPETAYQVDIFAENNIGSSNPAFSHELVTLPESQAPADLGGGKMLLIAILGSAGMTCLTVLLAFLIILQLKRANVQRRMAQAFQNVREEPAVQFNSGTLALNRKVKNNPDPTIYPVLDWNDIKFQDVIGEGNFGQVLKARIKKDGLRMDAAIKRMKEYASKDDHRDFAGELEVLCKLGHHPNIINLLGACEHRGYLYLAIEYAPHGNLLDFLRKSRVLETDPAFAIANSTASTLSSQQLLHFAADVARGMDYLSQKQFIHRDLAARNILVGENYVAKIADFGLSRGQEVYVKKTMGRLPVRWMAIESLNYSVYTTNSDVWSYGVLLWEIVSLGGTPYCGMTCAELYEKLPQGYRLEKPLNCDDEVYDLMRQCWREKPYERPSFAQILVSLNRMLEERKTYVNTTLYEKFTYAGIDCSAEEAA

SMILES: CCN(CC)c1ccc(N=Nc2ccccc2)cc1
- outcome [1]: inactive
- outcome [2]: inactive

SMILES: OCC(O)CC(F)(F)C(F)(F)C(F)(F)C(F)(F)C(F)(F)C(F)(F)C(F)(F)C(F)(F)F (stereo unspecified)
- outcome [1]: inactive
- outcome [3]: inactive

SMILES: CCCCOC(=O)c1ccc(O)cc1
- outcome [1]: inactive
- AC50 [4]: 35.1 µM (active)
- outcome [5]: inactive

SMILES: CCN(CC)c1ccc(C=O)c(O)c1
- outcome [1]: inactive
- AC50 [6]: 17.5 µM (active)
- outcome [2]: inactive

SMILES: CNS(=O)(=O)C(F)(F)C(F)(F)C(F)(F)C(F)(F)C(F)(F)C(F)(F)C(F)(F)C(F)(F)F
- outcome [1]: inactive
- outcome [3]: inactive

SMILES: CCCCCCCCC(F)(F)C(F)(F)C(F)(F)C(F)(F)C(F)(F)C(F)(F)F
- outcome [1]: inactive
- outcome [3]: inactive

SMILES: O=C(O)C(F)(F)C(F)(F)C(F)(F)F
- outcome [1]: inactive
- outcome [3]: inactive

SMILES: OCC(F)(F)C(F)(F)C(F)(F)C(F)(F)C(F)(F)C(F)(F)F
- outcome [1]: inactive
- outcome [3]: inactive

SMILES: FC(F)(F)C(F)(F)C(F)(F)C(F)(F)C(F)(F)C(F)(F)C(F)(F)Br
- outcome [1]: inactive
- outcome [3]: inactive

SMILES: Cc1ccc(S(=O)(=O)OCC(F)(F)C(F)(F)C(F)(F)C(F)(F)C(F)(F)C(F)F)cc1
- outcome [1]: inactive
- outcome [3]: inactive

SMILES: CCN(CC)CCNc1ccc(CNC=O)c2sc3ccc(OC)cc3c(=O)c12
- AC50 [7]: 1.41 µM (active)
- AC50 [8]: 13.9 µM (active)
- outcome [9]: inactive
- outcome [10]: inactive
- outcome [11]: inactive
- outcome (PPP2CA (gene 5515)): inactive
- outcome [12]: inactive
- AC50 [13]: 15.7 µM (active)
- AC50 [14]: 9.35 µM (active)
- AC50 [6]: 25 µM (active)
- outcome [15]: inactive
- outcome [4]: inactive

SMILES: OC(O)C(F)(F)C(F)(F)F
- outcome [1]: inactive
- outcome [3]: inactive
